Bioassay records (PubChem)
hgDAF12 agonist: hgDAF-12 agonism, primary luciferase screen; actives 1.8% (n = 370,000); activation, % at 6.8 µM; AID 687014; HEK293 GAL4-hgDAF12 UAS-luciferase reporter, agonist luminescence; normalized to butyrate control;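 active means activation above a cutoff set at the mean of all screened compounds plus 3 SD, cut at about 10% in these data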;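 further: 0% = DMSO wells and 100% = sodium butyrate wells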
hcDAF12 agonist: activators of H. contortus DAF-12 nuclear receptor; HEK293 hcDAF-12 lit1-tk-luc reporter, luminescence; 0% DMSO, 100% Δ7-dafachronic acid; activation, % at 6.8 µM; actives 1.4% (n = 370,000);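 active means activation above the mean of all tested compounds plus 3 SD, cut at about 5.5% in these data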;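 further: 100% = response to 3 µM Δ7-dafachronic acid high control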
ssDAF-12 act: activators of S. stercoralis DAF-12 nuclear receptor. actives 1% (n = 370,000). AID 652126. HEK293 ssDAF-12/GRIP1 lit1-tk-luc reporter, luminescence; % of 3 µM dafachronic acid response. activation, % at 6.8 µM;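 active means activation above the mean over all tested compounds plus 3 SD, cut at about 0.9% in these data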;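 further: 0% = DMSO-only wells and 100% = 3 µM delta7-dafachronic acid wells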
DAX1 inh-1: inhibits human nuclear receptor DAX1 | P51843 | HEK293 Gal4-DAX1 luciferase reporter, luminescence | inhibition, % at 6.75 µM | actives 0.99% (n = 340,000);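 active means inhibition above the mean over all tested compounds plus 3 SD, cut at about 4.2% in these data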;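 further: 0% = DAX1-transfected cells with DMSO and 100% = empty-vector control cells with DMSO; inhibition shows as a rise in luminescence from relieved DAX1 repression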
Target sequence (P51843 207-470 limits assumed): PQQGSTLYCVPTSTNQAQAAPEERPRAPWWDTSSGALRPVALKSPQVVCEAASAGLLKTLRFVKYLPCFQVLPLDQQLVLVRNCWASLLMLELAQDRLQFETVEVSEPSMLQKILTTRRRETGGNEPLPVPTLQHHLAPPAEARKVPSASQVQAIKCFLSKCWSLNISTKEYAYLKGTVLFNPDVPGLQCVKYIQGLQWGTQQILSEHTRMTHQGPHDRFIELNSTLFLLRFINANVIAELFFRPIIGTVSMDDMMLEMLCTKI
DAX1 inh-2: blocks DAX1 repression of SF-1 activated StAR promoter | actives 1.1% (n = 370,000) | AID 652010 | HEK293T StAR-luciferase reporter, SF-1/DAX-1 repression relief | inhibition, % at 6.8 µM;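 active means inhibition above the mean over all tested compounds plus 3 SD, cut at about 3.6% in these data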;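 further: 0% = DAX-1 cells with DMSO and 100% = cells lacking DAX-1 with DMSO; higher inhibition means more luminescence from relief of DAX-1 repression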
SMARCA2 act: activators of SMARCA2 function | MG213 cells, MMTV-luciferase reporter, dexamethasone, overnight | activation, % at 9.1 µM | actives 1% (n = 370,000) | AID 652017; in the data active means activation above about 7.8%;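 further: 0% = vehicle wells and 100% = reference activator wells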
SMARCA2 conf: confirmation of SMARCA2 (BRM) function activators | shares compounds with SMARCA2 act | MG213 cells, MMTV-luciferase with dexamethasone, luminescence, overnight; MG213 cells expressing E1A, Rb sequestered; DMSO wells 0%, reference activator 100% | activation, % at 9.1 µM | actives 30% (n = 3,500) | AID 652260;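 active means activation above its plate's cutoff, the mean activation of tested wells plus 3 SD, cut at about 7.9% in these data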
VP16 Luc act: GAL4-VP16 reporter activation counter-screen | activation, % at 9.1 µM | shares compounds with SMARCA2 act | AID 686939 | HEK293 GAL4-VP16 pG5luc reporter, luciferase luminescence; scaled: DMSO wells 0%, SAHA wells 100% | actives 41% (n = 3,500);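 active means activation above the solvent-only control well mean plus 3 SD, averaged across control plates, cut at about 5.2% in these data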
An asterisk follows results filed as active; x = not tested or not shown. Hits are enriched below; roughly 4.8% of the tested compounds scored in any of these assays.

SMILES	hgDAF12 agonist	hcDAF12 agonist	ssDAF-12 act	DAX1 inh-1	DAX1 inh-2	SMARCA2 act	SMARCA2 conf	VP16 Luc act
O=c1c2ccccc2oc2cc(C#Cc3ccccn3)ccc12	6.5	1.6	-0.5	2.6	2.7	8.0*	3.1	9.6*
C#CCNC(=O)C[C@H]1C[C@@]2(C(=O)OC)C(=C[C@H](C(C)(C)C)O[C@@H]2C)N(Cc2ccccc2)C1=O	1.6	-0.8	-1.4	x	0.6	-1.2	x	x
CN(CCO)c1cccc2c1S(=O)(=O)N(Cc1cn(Cc3ccc(Cl)cc3)nn1)Cc1ccccc1O2	-1.3	-0.7	-1.4	x	-1.9	-3.8	x	x
COC(=O)C1=C(C)N(Cc2ccccc2C(F)(F)F)C(=NCc2ccc3c(c2)OCO3)NC1c1ccc(C(F)(F)F)cc1 (configuration not stated)	4.4	-0.1	-0.8	x	0.4	-2.0	x	x
CC(=O)Nc1cc(C)c(S(C)(=O)=O)c(C)c1	0.8	-2.1	-1.6	-0.5	0.1	8.1*	-1.6	2.2
COc1cc(O)c([C@@H](CC(=O)N2CC(C)CC(C)C2)c2ccc3c(c2)OCO3)c(OC)c1 (some centres not stated)	-3.1	3.4	-1.3	x	x	x	x	x
CCn1c(=O)c(C(=O)NNS(=O)(=O)c2ccc(C)cc2)c(O)c2ccccc21	-1.1	2.7	-0.4	0.0	0.0	-1.1	x	x
COc1ccc(Oc2nc(-c3ccccn3)nc3ccccc23)cc1	3.4	0.4	0.5	x	0.8	8.3*	-6.2	-1.5
COC(=O)CSc1nc2nc(-c3cccs3)cc(C(F)(F)F)c2c(=O)[nH]1	-0.2	0.6	-0.9	0.0	-0.1	-3.0	x	x
Cc1ccc(C(=O)c2cnc3cc4c(cc3c2S(=O)(=O)c2ccccc2)OCCO4)cc1	5.2	2.1	-1.2	-1.4	-0.6	9.5*	0.3	5.5*
O=C(c1ccccc1)c1cnc(-c2ccc(Cl)cc2)s1	12.3*	1.5	-0.1	5.0*	2.4	14.3*	6.3	6.9*
Cc1cc(C)n(/N=C/c2c[nH]c3ccccc23)c(=O)c1C#N	1.4	-0.8	-0.6	-0.2	0.1	-3.4	x	x
S=c1[nH]ccn1Cc1ccccc1	0.5	0.5	-1.2	0.2	-0.4	8.9*	-1.2	1.1
Cc1cccc(-n2ncc3c(Nc4ccc(F)cc4)ncnc32)c1	4.9	-2.4	-1.4	0.9	1.7	2.6	x	x
CC(C)NC(=O)C1c2ccccc2Oc2ccccc21	1.6	1.1	-1.3	0.6	-0.4	-2.0	x	x
CCCN(CCC)C(=O)C1CCCN(S(=O)(=O)c2ccc3c(c2)oc(=O)n3C)C1 (configuration not stated)	3.3	3.2	-1.1	0.4	-0.2	10.3*	1.8	0.2
Cc1ccc(C)c(NC(=O)N2CCc3ccccc3C2)c1	1.5	-1.4	-1.0	1.0	2.5	3.3	x	x
COC(=O)[C@]12C[C@H](CC(=O)N3CCOCC3)C(=O)N(Cc3ccco3)C1=C[C@H](C(C)C)O[C@@H]2C1CC1	1.3	-0.8	-0.5	x	-1.1	9.6*	0.2	2.8
CCc1ccccc1-c1cc(C(C)=O)c2n(c1=O)CCC2	3.2	1.2	-0.8	x	-0.3	-1.6	x	x
CN(C)CCNc1ccc(CO)c2sc3ccc(O)cc3c(=O)c12	-7.8	0.7	-0.3	-4.4	-5.4	13.8*	4.6	11.1*
COc1ccc(N2CC(C(=O)Nc3cc(C)on3)CC2=O)cc1 (configuration not stated)	-2.0	-1.1	-1.3	-0.2	1.2	8.0*	-0.3	0.5
CCn1c(=O)cc(SCC(=O)Nc2ccc(C)cn2)c2ccccc21	6.9	1.0	-1.0	1.8	-0.6	9.2*	15.4*	0.4
COC(=O)c1ccc(NCc2cc(O)ccc2O)cc1O	-9.1	-2.1	-1.1	-2.0	-3.9	8.5*	6.1	2.9
COc1cc2c(=O)[nH]c3cc([N+](=O)[O-])ccc3c2cc1[N+](=O)[O-]	-1.5	-2.6	-1.3	-0.3	-5.9	-1.3	x	x
O=S(=O)(CC1NCCc2ccccc21)NCc1ccc(F)cc1 (configuration not stated)	-0.1	-2.0	-0.5	x	-0.9	-1.5	x	x
SMILES	hgDAF12 agonist	hcDAF12 agonist	ssDAF-12 act	DAX1 inh-1	DAX1 inh-2	SMARCA2 act	SMARCA2 conf	VP16 Luc act
COCc1cc(=O)n2[nH]c(-c3ccc(C)cc3)cc2n1	7.7	3.7	-0.4	2.4	2.1	10.0*	8.9*	4.8
CN1[C@@H](Cc2ccccc2)COc2cc(N3CCCC3)ccc2S1(=O)=O	-3.8	-1.5	-1.6	x	-3.2	-2.9	x	x
O=C(NCc1ccco1)c1ccc(-c2cccc(Cl)c2)o1	4.0	0.8	-0.7	0.0	0.7	9.6*	12.6*	5.3*
Cc1cc2cc(C#N)c(N3CCN(S(C)(=O)=O)CC3)nc2cc1C	1.9	-0.8	-1.1	1.1	-0.9	9.1*	1.7	2.1
COc1ccc(CNCCC2(Cc3ccccc3)CC(C)N(C)CC2C)cc1OC (configuration not stated)	-4.2	-0.6	-0.6	1.3	0.8	8.3*	5.3	2.4
O=C(NCCc1ccccc1)c1coc(=O)c(Br)c1	-0.8	-1.1	-0.6	0.7	0.0	27.5*	-8.8	4.7
O=C(NC1CCCCN(Cc2ccc(Cl)cc2)C1=O)c1ccccc1-c1ccc(Cl)c(Cl)c1 (configuration not stated)	-1.1	1.1	-1.6	x	-0.1	0.0	x	x
CCC(=O)Nc1ccc(NC(=O)CSc2nnnn2-c2cccnc2)cc1C	-3.2	-0.3	-1.4	-0.1	0.1	9.7*	-2.1	0.9
COc1cccc2sc3cc(C#Cc4ccccn4)ccc3c(=O)c12	-2.8	-1.8	-1.2	-1.4	0.3	3.9	x	x
Cc1cccn2c(=O)c3cc(C(=O)NCCN4CCOCC4)c(=N)n(CCc4ccccc4)c3nc12	3.7	-1.7	-1.5	-0.9	-0.8	10.7*	2.2	1.0
CCC1C(=O)n2nc(-c3ccccc3)cc2N=C1C (configuration not stated)	6.1	3.0	-0.6	0.9	2.7	10.4*	11.9*	9.2*
Cn1cc(C2(c3c[nH]c4ccccc34)CCN(C(=O)OC(C)(C)C)CC2)c2ccccc21	2.8	3.8	0.1	x	-1.7	-3.2	x	x
COc1ccc(C)cc1NC(=O)c1cnc2n(c1=O)CCS2	0.8	0.2	-1.8	1.9	1.3	9.8*	3.0	1.9
